The results in this text go back to PubChem BioAssay (EPA / NIEHS).

Calls of active or inactive are those of the source. How the source made its calls: active means hit-call score of the fitted dose curve at least 0.9, where 1 is the maximum; inactive means score below 0.9.

The nature of experiment [1]: ATG_E_Box_CIS: Attagene CIS-FACTORIAL HepG2 Assay for human Enhancer Box (E-box) (AID 2282936). The settings on record: HepG2 E-box cis-reporter transcription, actives raise or lower the signal. The method in brief: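 Cells: HepG2 (human liver), transient MRTU transfection. Exposure 24 h. RNA → oligo(dT) RT → PCR → 6-FAM label → HpaI → CE. Activity fitted both directions relative to DMSO.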

Experiment [2] in a line: ATG_M_61_CIS: Attagene CIS-FACTORIAL HepG2 Assay for M61 Transcription Factor (Internal Marker) (AID 2282937). The following applies: HepG2 Attagene CIS-FACTORIAL M61 internal marker reporter; actives raise or lower the signal. The method in brief:
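Using transiently transfected HepG2 liver cells, reporter transcript levels were assessed 24 h post-dosing by RT-PCR and capillary electrophoresis. Changes in either direction were fitted relative to DMSO controls.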

Experiment [3] can be described thus: ATG_EGR_CIS: Attagene CIS-FACTORIAL HepG2 Assay for human Early Growth Response 1 (EGR1) (AID 2282938). The following applies: HepG2 Attagene CIS-FACTORIAL EGR reporter mRNA; actives raise or lower the signal. The method in brief: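 Fluorescent capillary-electrophoresis signal of reporter cDNA fragments serves as read-out. HepG2 cells bear transiently transfected cis-promoter reporter units and are exposed 24 h; gain- or loss-of-signal is fitted against DMSO.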

Experiment [4] can be described thus: ATG_M_19_CIS: Attagene CIS-FACTORIAL HepG2 Assay for M19 Transcription Factor (Internal Marker) (AID 2282939). The settings on record: HepG2 Attagene CIS-FACTORIAL M19 internal marker reporter; actives raise or lower the signal. The method, boiled down: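 Readout: fluorescent reporter-transcript fragments by capillary electrophoresis after RT-PCR. Human HepG2 liver cells carried transfected MRTU constructs reporting endogenous transcription-factor activity; exposure 24 h. Gain or loss of signal fitted relative to DMSO.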

Experiment [5] in a line: ATG_ERE_CIS: Attagene CIS-FACTORIAL HepG2 Assay for Estrogen Response Element (ERE) (AID 2282940). The settings on record: HepG2 ERE cis-reporter, Attagene RNA transcript; actives raise or lower the signal. The method, boiled down: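 Readout: reporter mRNA induction by RT-PCR, FAM-labelled primer extension, HpaI digestion and capillary electrophoresis, 24 h after dosing transfected HepG2 cells. Endogenous transcription factors act on cis-element-regulated reporters. Gain or loss fitted against DMSO.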

The nature of experiment [6]: ATG_Ets_CIS: Attagene CIS-FACTORIAL HepG2 Assay for human Erythroblast Transformation Specific (ETS) (AID 2282941). The settings on record: HepG2 ETS cis-reporter transcription, actives raise or lower the signal. The method in brief:
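After transient cis-reporter transfection, HepG2 cells receive test chemical for 24 h. Reporter mRNA levels, measured by RT-PCR and capillary electrophoresis fluorescence, are analysed bidirectionally relative to the DMSO baseline.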

Experiment [7] deals with Hepatocyte nuclear factor 3-beta (Homo sapiens) (UniProt Q9Y261). Kind of experiment: ATG_FoxA2_CIS: Attagene CIS-FACTORIAL HepG2 Assay for human Forkhead box A2 (FOXA2) (AID 2282942). The following applies: HepG2 cis-reporter transcription factor activity, 24 h; actives raise or lower the signal. The method in brief: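 Fluorescence signal of reporter cDNA fragments, separated by capillary electrophoresis, reflects endogenous transcription factor activity in transfected HepG2 after 24 h. Both increases and decreases fitted against DMSO.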
Hepatocyte nuclear factor 3-beta (Homo sapiens), sequence (Q9Y261 whole entry, looked up, the tested form may be a part): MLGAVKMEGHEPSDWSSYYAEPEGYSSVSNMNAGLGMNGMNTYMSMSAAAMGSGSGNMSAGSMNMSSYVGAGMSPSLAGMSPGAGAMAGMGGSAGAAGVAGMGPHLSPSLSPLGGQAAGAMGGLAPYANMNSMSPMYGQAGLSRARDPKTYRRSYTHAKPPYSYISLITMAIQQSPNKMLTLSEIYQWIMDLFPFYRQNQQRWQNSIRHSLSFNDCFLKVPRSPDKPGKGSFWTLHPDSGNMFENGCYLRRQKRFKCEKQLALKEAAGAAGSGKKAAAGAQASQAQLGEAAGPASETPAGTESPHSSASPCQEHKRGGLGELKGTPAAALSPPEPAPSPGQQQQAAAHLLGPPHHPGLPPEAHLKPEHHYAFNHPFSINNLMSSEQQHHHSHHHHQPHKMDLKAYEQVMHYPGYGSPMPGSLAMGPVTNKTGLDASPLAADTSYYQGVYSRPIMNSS

Experiment [8] in a line: ATG_FoxO_CIS: Attagene CIS-FACTORIAL HepG2 Assay for human Forkhead box O (FoxO) (AID 2282943). The settings on record: HepG2 Attagene cis-reporter, FoxO element, mRNA; actives raise or lower the signal. The method, boiled down:
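Human hepatoma HepG2 cells carry transiently introduced reporter transcription units controlled by cis promoter elements. Chemical treatment lasted 24 h, and mRNA signal was compared with DMSO.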

Experiment [9] can be described thus: ATG_GATA_CIS: Attagene CIS-FACTORIAL HepG2 Assay for human GATA Binding Protein (AID 2282944). The settings on record: HepG2 GATA cis-element reporter, Attagene multiplex mRNA; actives raise or lower the signal. The method, boiled down: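 Read-out: fluorescent reporter mRNA fragments resolved by capillary electrophoresis after RT-PCR. Human liver HepG2 cells carried transiently transfected cis-regulated reporter constructs; chemicals incubated 24 h; gain or loss of signal fitted relative to DMSO.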

Experiment [10] can be described thus: ATG_GLI_CIS: Attagene CIS-FACTORIAL HepG2 Assay for human Zinc Finger Protein GLI1 (AID 2282945). The settings on record: HepG2, Attagene cis-factorial reporter mRNA, GLI element; actives raise or lower the signal. The method, boiled down:
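Bidirectional curve fits relative to DMSO, using reporter mRNA levels from RT-PCR plus capillary electrophoresis. Cells were HepG2 transiently carrying cis-regulated reporter constructs, harvested 24 h after dosing.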

Experiment [11] addresses Bile acid receptor (Homo sapiens) (UniProt Q96RI1). The experiment in a line: ATG_IR1_CIS: Attagene CIS-FACTORIAL HepG2 Assay for human Nuclear Receptor Subfamily 1 Group H Member 4 (NR1H4), IR1 submotif (AID 2282946). The following applies: IR1 reporter transcription, actives raise or lower the signal. The method in brief:
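Cells (human HepG2) carry transiently transfected cis-promoter reporter transcription units. Compounds are incubated 24 h, total RNA is reverse-transcribed and amplified, and labelled fragments are resolved by capillary electrophoresis. Curves use DMSO as baseline.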

Experiment [12] is described as follows: ATG_GRE_CIS: Attagene CIS-FACTORIAL HepG2 Assay for human Glucocorticoid Response Elements (GRE) (AID 2282947). The following applies: HepG2 GRE cis-reporter, Attagene multiplex mRNA; actives raise or lower the signal. The method, boiled down: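 Transient MRTU transfection of human HepG2 liver cells; cis-regulated reporters report endogenous factors. 24 h dosing → RNA isolation → RT-PCR → 6-FAM primer extension → HpaI cut → CE fragment analysis. Bidirectional fit, DMSO negative control.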

Experiment [13] can be described thus: ATG_ISRE_CIS: Attagene CIS-FACTORIAL HepG2 Assay for human Interferon Regulatory Factor 1 (IRF1) binding to an Interferon-Stimulated Response Element (ISRE) (AID 2282948). The settings on record: HepG2 ISRE cis-reporter (Attagene), mRNA transcription readout; actives raise or lower the signal. The method in brief: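 Quantitation relies on labelled RT-PCR fragments separated by capillary electrophoresis. Human HepG2 cells bearing cis-promoter reporter constructs were treated 24 h; DMSO served as baseline for bidirectional fitting.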

Experiment [14] in a line: ATG_M_32_CIS: Attagene CIS-FACTORIAL HepG2 Assay for M32 Transcription Factor (Internal Marker) (AID 2282949).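 Further: background control marker of the multiplexed CIS panel rather than a real target.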 The settings on record: HepG2 Attagene cis-factorial M32 reporter, mRNA; actives raise or lower the signal. The method, boiled down: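 HepG2 cells transiently transfected with multiplexed cis-regulated reporter units, dosed 24 h. Reporter mRNA quantified by RT-PCR, 6-FAM labelling, HpaI digestion and capillary electrophoresis; bidirectional fit vs DMSO.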

The nature of experiment [15]: ATG_M_06_CIS: Attagene CIS-FACTORIAL HepG2 Assay for M06 Transcription Factor (Internal Marker) (AID 2282950). The settings on record: HepG2 Attagene CIS-FACTORIAL M06 internal marker reporter; actives raise or lower the signal. The method, boiled down:
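Terse: HepG2, transient MRTU transfection (FuGene 6), 24 h dosing; total RNA, oligo(dT) RT, PCR, FAM label, HpaI cut, capillary electrophoresis; bidirectional fit vs DMSO baseline; background-control endpoint.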

Experiment [16] has as its target Hypoxia-inducible factor 1-alpha (Homo sapiens) (UniProt Q16665). Kind of experiment: ATG_HIF1a_CIS: Attagene CIS-FACTORIAL HepG2 Assay for human Hypoxia Inducible Factor 1 (HIF1A) (AID 2282951). The following applies: HepG2 Attagene cis-factorial HIF1a reporter transcription; actives raise or lower the signal. The method, boiled down: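 Endogenous-TF cis reporter readout, human HepG2 cells, 24 h incubation; mRNA detected via RT-PCR and capillary electrophoresis fluorescence; DMSO-normalised bidirectional fitting.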

In experiment [17] the target is Hepatocyte nuclear factor 6 (Homo sapiens) (UniProt Q9UBC0). Kind of experiment: ATG_HNF6_CIS: Attagene CIS-FACTORIAL HepG2 Assay for human Hepatocyte Nuclear Factor 6 (HNF6) (AID 2282952). The following applies: HepG2 Attagene cis-factorial HNF6 reporter transcription; actives raise or lower the signal. The method in brief:
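HepG2 cells transiently transfected with cis-element-driven multiple reporter transcription units, dosed 24 h; reporter mRNA quantified by RT-PCR, FAM primer extension, HpaI digestion and capillary electrophoresis; bidirectional fit versus DMSO baseline.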

Experiment [18] addresses Heat shock factor protein 1 (Homo sapiens) (UniProt Q00613). The experiment in a line: ATG_HSE_CIS: Attagene CIS-FACTORIAL HepG2 Assay for human Heat Shock Transcription Factor 1 (HSE) (AID 2282953). The following applies: HepG2 HSE cis-reporter, Attagene RNA transcription; actives raise or lower the signal. The method in brief:
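Read-out: fluorescence of reporter-specific RT-PCR fragments separated by capillary electrophoresis. HepG2 carrying transfected cis-element reporter units; 24 h dosing; activity fitted in both directions relative to DMSO baseline.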

Experiment [19] is described as follows: ATG_MRE_CIS: Attagene CIS-FACTORIAL HepG2 Assay for human Metal Responsive Element (MRE) (AID 2282954). The following applies: HepG2 MRE cis-reporter transcription, Attagene multiplex; actives raise or lower the signal. The method in brief: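 Transient MRTU transfection of HepG2 (FuGene 6); 24 h dosing; total RNA → oligo(dT) RT, PCR, 6-FAM primer extension, HpaI cut, CE. Bidirectional fit vs DMSO.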

The target of experiment [20] is Transcription factor E2F1 (Homo sapiens) (UniProt Q01094). Kind of experiment: ATG_E2F_CIS: Attagene CIS-FACTORIAL HepG2 Assay for human E2F Transcription Factor 1 (AID 2282935). The following applies: HepG2 Attagene cis-reporter, E2F reporter RNA transcripts; actives raise or lower the signal. The method in brief: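 Cis-element reporter mRNA induction in transiently transfected HepG2, 24 h exposure. Activity fitted in both directions relative to DMSO negative control.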
Transcription factor E2F1 (Homo sapiens), sequence (Q01094 whole entry, looked up): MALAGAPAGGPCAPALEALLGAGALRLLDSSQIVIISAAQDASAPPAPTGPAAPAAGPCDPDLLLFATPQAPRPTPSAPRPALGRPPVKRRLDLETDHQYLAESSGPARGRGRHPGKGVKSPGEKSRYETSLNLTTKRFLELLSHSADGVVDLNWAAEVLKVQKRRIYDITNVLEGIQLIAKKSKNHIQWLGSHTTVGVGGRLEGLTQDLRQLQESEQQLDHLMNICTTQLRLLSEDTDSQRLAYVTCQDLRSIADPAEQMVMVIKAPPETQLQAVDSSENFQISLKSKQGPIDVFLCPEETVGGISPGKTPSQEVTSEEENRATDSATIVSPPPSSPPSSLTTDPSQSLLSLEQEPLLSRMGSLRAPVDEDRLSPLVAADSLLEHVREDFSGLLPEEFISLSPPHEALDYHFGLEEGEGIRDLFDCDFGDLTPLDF

Heat shock factor protein 1 (Homo sapiens), sequence (Q00613 whole entry, looked up, the tested form may be a part): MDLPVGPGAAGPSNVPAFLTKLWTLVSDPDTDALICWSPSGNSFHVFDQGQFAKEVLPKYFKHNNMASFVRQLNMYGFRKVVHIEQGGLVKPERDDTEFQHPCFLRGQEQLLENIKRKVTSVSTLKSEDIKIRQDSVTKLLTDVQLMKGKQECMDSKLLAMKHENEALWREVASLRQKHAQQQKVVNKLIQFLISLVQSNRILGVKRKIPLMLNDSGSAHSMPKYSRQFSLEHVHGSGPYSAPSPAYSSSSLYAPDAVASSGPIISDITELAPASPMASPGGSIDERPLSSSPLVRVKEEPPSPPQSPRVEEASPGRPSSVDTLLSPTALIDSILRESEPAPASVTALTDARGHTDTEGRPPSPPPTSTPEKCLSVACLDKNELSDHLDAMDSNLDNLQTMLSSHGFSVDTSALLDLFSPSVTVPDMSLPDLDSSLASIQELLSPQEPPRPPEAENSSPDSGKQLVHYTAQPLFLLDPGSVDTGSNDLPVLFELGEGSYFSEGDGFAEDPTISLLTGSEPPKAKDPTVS
Hypoxia-inducible factor 1-alpha (Homo sapiens), sequence (Q16665 whole entry, looked up): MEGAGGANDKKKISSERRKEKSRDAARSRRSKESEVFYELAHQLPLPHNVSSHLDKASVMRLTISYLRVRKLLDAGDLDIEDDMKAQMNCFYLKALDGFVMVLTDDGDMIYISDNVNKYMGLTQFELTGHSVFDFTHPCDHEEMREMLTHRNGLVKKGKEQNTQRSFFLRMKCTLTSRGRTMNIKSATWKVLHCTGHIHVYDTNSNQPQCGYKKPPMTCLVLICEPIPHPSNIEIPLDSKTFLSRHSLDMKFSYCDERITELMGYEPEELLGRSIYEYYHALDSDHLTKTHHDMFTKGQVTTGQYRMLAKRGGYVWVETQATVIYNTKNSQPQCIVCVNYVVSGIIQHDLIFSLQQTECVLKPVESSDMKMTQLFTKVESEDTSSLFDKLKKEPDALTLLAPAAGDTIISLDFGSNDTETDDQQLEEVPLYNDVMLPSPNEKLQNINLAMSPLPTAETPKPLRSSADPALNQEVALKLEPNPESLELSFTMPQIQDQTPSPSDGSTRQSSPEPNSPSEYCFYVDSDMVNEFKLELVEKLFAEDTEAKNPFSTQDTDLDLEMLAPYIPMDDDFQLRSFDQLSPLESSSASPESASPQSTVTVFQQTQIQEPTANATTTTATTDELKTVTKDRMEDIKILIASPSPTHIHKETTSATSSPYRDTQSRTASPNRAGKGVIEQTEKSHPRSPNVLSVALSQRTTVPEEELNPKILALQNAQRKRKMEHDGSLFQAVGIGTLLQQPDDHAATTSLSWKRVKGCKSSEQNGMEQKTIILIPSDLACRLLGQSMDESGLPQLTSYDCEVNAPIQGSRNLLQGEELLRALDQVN
Bile acid receptor (Homo sapiens), sequence (Q96RI1 whole entry, looked up, the tested form may be a part): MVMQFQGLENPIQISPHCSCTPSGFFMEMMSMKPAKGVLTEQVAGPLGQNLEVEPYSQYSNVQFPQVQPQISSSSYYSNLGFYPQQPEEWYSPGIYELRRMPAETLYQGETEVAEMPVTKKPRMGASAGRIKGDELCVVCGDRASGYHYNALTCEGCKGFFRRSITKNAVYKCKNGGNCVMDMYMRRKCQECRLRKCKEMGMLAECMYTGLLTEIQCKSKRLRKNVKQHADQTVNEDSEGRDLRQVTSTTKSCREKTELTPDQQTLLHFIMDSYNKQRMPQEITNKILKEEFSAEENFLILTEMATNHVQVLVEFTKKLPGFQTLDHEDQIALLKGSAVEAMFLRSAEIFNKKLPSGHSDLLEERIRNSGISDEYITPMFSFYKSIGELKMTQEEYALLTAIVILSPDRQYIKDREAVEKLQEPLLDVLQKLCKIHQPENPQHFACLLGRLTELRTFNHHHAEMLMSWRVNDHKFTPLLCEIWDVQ
Hepatocyte nuclear factor 6 (Homo sapiens), sequence (Q9UBC0 whole entry, looked up): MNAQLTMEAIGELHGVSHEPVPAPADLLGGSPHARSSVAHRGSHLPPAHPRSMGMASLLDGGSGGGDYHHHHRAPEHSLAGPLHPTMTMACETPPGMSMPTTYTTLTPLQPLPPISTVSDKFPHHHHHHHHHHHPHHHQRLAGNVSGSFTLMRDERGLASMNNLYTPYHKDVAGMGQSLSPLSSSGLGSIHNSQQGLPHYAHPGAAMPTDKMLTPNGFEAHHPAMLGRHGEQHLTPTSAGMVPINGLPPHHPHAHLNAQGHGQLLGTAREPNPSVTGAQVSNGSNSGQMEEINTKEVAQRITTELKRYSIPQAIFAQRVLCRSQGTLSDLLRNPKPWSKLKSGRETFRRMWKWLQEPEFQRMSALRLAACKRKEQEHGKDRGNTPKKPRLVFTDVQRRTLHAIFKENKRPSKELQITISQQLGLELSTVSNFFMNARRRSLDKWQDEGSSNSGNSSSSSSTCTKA

As to `CCOC(=O)C1=NOC(c2ccccc2)(c2ccccc2)C1`, the outcome in [1], in [2], in experiment [3], in experiment [4], in experiment [5] and in experiment [6] was inactive. Besides, the result in experiment [7], in [8], in [9], in experiment [10], in experiment [11] and in experiment [12] was inactive. Moreover, the outcome in experiment [13], in [14], in experiment [15], in [17] and in experiment [19] was inactive. Moreover, the AC50 was 160 µM (active) in experiment [16] and 143 µM (active) in [18].

In the case of `CCCCNC(=S)NCCCC`, the result in experiment [20], in experiment [2], in [3], in [4], in experiment [5] and in experiment [6] was inactive. The molecule was classed as inactive in experiment [7], in experiment [8], in experiment [9], in [10], in [11] and in experiment [12]. The result in experiment [13], in [14], in experiment [15], in experiment [16], in experiment [17] and in experiment [18] was inactive. In [19], the molecule was called inactive.

Take `CCOC(=O)c1ccccc1C`: the molecule was called inactive in experiment [20], in experiment [2], in experiment [3], in experiment [4], in experiment [5] and in experiment [6]. The molecule was classed as inactive in experiment [7], in experiment [8], in experiment [9], in experiment [10], in [11] and in experiment [12]. The molecule was classed as inactive in [14], in [15], in [16], in experiment [17], in experiment [18] and in experiment [19].

On to `CCCCCCCCCC(C)=O`, for which the outcome in [1], in experiment [2], in [3], in [4], in [5] and in experiment [6] was inactive. Also, the outcome in [7], in [9], in experiment [10], in experiment [12], in [13] and in [14] was inactive. Moreover, the outcome in experiment [15], in experiment [16], in [17], in [18] and in experiment [19] was inactive.

As to `C=CCNCC=C`, the result in experiment [1], in [2], in experiment [4], in [5], in [6] and in [7] was inactive. The outcome in experiment [9], in experiment [10], in [11], in [12], in experiment [13] and in [14] was inactive. For the same molecule, the molecule was classed as inactive in experiment [15], in experiment [17], in experiment [18] and in [19]. Also, the AC50 in experiment [16] was 28.3 µM (active).

In the case of `COC(=O)c1ccccc1C`, the molecule was classed as inactive in experiment [2], in experiment [3], in experiment [4], in [5], in experiment [6] and in [7]. The molecule was called inactive in experiment [8], in [9], in [10], in experiment [11], in [12] and in experiment [13]. The molecule was called inactive in experiment [14], in experiment [15], in experiment [17], in experiment [18] and in experiment [19].

Turning to `CCC1COC(=O)O1` (stereo not given), the result in experiment [1], in [2], in experiment [4], in experiment [5], in experiment [6] and in experiment [7] was inactive. Also, the outcome in experiment [8], in [9], in [10], in [11], in experiment [12] and in [13] was inactive. The molecule was called inactive in experiment [14], in experiment [15], in experiment [16], in experiment [17], in [18] and in experiment [19].

The AC50 is the concentration giving half of the maximal activity seen.
